target: MMP20; experiment: pooled miR-30 sensor sort-seq; sequence = guide strand; settings: shRNA
Also: reference of the scale not given here.

| Sequence | sensor-assay potency score (higher = more potent) |
| --- | --- |
| TTCTTGTACTTATAAGTTGGGT | -0.728 |
| TTCTACAGCAGCATCGATTTGG | -0.442 |
| TTCTTGATCACGTTCATTGTGG | -0.0903 |
| TATTTGTGTAATATTTGTCAAG | -1.1 |
| TGTAGCTCCTTAATCTTCCTTA | -0.0346 |
| TAATTCTACAGCAGCATCGATT | -0.811 |
| TAGTCTTTTTCCATTTTCCTTT | -0.827 |
| TTTCACATCATCTTTGGGGAGG | -0.942 |
| TTAATTCTACAGCAGCATCGAT | -0.771 |
| TTCCTTATCATGGAATTGCTTC | -0.732 |
| TTTCCTTTCGTCGTAGCTGTAG | -0.397 |
| TTTCCTTTTCCTTTCGTCGTAG | 0.328 |

target: MMP27; experiment: as above; settings: shRNA

| Sequence | sensor-assay potency score (higher = more potent) |
| --- | --- |
| TTTGGGAACATCAAGGCTGTTT | -0.134 |
| ATTCTTTGTCTTAATGTCGTAT | -0.054 |
| TTAATTCAAACTCAACATCCGT | -0.367 |
| TAGGTTTTTCTTGTGGTCTTAT | -0.201 |
| TATTCTTTGTCTTAATGTCGTA | -0.516 |
| TATTTCAAGAGAGTAGAACTGG | 0.764 |
| AAGAACATTACTTCTCTGCGGA | 0.732 |
| TTGTGGTCTTATCACAGACGGC | -1.63 |
| TTTCTTGTGGTCTTATCACAGA | -0.677 |
| TAATTCAAACTCAACATCCGTG | 0.0831 |
| TAGTTTATTATTCTGTAGGTGA | -0.199 |
| TAATTTGGGAACATCAAGGCTG | 0.912 |

target: MMS22L; experiment: as above; settings: shRNA

| Sequence | sensor-assay potency score (higher = more potent) |
| --- | --- |
| TTGAGATTGACAACACACGATA | -0.65 |
| TAATCTTGTCAGTTTGACCAAC | -0.606 |
| TTCTTGAACACCATCAATGTAT | -0.0869 |
| TTCTTCTAGAATGACACCCTGA | 0.182 |
| TATCTTGCTACAACTTGAGGGC | -0.184 |
| TTTGAGATTGACAACACACGAT | 0.337 |
| TTAAGTAGTTTATTCAACCAGT | -0.299 |
| TAATCCACCAACTAAAACCTAA | -0.962 |
| TTTTTTAACAACTTTTGCCAGA | -0.793 |
| TATATTTTAATACTTCACCAAG | -1.14 |
| TTTATCGCAACAGCAAGTCTTC | -0.217 |
| TTGCTGACAACATAGGTGCAGG | -1.03 |
